PubChem BioAssay
Values joined by “and” are separate entries in the source; they are usually repeats but may differ in a detail not shown here. Identical values can stand only once. Where a SMILES comes first, the peptide text is derived from it.

target: 6-phosphogluconate dehydrogenase, decarboxylating (Homo sapiens) (UniProt P52209); experiment: 6PGD enzyme inhibitors, primary screen, biochemical, human, recombinant enzyme, NADPH absorbance (AID 1159550); settings: recombinant 6PGD, NADPH absorbance 341 nm; at 10 µM; active compounds read high
Sequence (P52209 whole entry, looked up): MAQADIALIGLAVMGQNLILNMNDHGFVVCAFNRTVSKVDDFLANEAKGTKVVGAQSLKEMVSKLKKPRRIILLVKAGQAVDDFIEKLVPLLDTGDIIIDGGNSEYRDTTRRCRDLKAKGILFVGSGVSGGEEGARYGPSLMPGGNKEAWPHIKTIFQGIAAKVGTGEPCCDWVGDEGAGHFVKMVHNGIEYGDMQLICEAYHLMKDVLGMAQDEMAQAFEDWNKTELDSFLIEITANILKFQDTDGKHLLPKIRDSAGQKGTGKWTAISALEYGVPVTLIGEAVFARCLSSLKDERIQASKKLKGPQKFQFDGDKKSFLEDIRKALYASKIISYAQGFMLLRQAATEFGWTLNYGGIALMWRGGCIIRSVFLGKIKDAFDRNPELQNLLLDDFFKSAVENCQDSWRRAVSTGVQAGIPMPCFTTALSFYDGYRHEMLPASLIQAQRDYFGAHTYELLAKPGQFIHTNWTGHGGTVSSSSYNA

inhibition, inactive:
CC(C)CC(NC(=O)CN)C(=O)NC(Cc1ccccc1)C(=O)O (stereo not drawn) (H-Gly-Leu-Phe-OH; configuration not given here) 6.11%
CC(C)c1c(O)ccc2c1CCC1C(C)(CO)CCCC21C (stereo not given) -0.0186%
COc1c(C(C)C)oc2cc3oc(=O)ccc3cc12 2.98%
CO[C@H]1C[C@H](O[C@H]2[C@H](C)[C@@H](O[C@@H]3O[C@H](C)C[C@H](N(C)C)[C@H]3OC(C)=O)[C@@H](C)C[C@@]3(CO3)C(=O)[C@H](C)[C@H](OC(C)=O)[C@@H](C)[C@@H](C)OC(=O)[C@@H]2C)O[C@@H](C)[C@@H]1OC(C)=O -13%
C#CC1(O)CCC2C3CCc4cc(O)ccc4C3CCC21C (stereo not given) 14.4%
CCN1CC2CCC(OC)C34C2C(O)C2(OCOC25CC(OC)C2CC3(O)C5C2OC)C14 (stereo not given) 4.26%
NC(=O)NCC(N)C(=O)O (stereo not given) -2.17%
Nc1ccccn1 -0.139%
Oc1ccc2c(c1)OC[C@]1(O)Cc3cc(O)c(O)cc3C21 (stereo not given in full) 9.03%
O=C1C=CC2=C3c4cc(O)c(O)cc4CC3(O)COC2=C1 (stereo not given) 4.16%
CC(C)[C@@H](C)/C=C/[C@@H](C)[C@H]1CC[C@H]2C3=CCC4CC(=O)CC[C@]4(C)[C@H]3CC[C@]12C (stereo not given in full) 2.32%
O=c1c(O)cccc2c([C@H]3Oc4cc(O)cc(O)c4C[C@H]3O)cc(O)c(O)c12 3.21%
CC(=O)[C@H]1CC[C@H]2[C@@H]3CC(=O)C4=CC(=O)CC[C@]4(C)[C@H]3CC[C@]12C -2.73%
CCCC(=O)OC1(C(=O)CO)CCC2C3CCC4=CC(=O)CCC4(C)C3C(O)CC21C (stereo not given) -0.0758%
Oc1ccc2c(c1)OC[C@H]1c3cc4c(cc3O[C@@H]21)OCO4 -3%
CC(C)c1ccc2c(c1)CC[C@@]1(C)[C@](C)(C(N)=O)CCC[C@]21C 18%
CC(=O)Oc1ccc2c(c1C(C)C)CCC1C(C)(C)CCCC21C (stereo not given) 2.45%
CC(=O)O[C@@H]1CC2C(C)(C)[C@H](O)C[C@H](O)[C@]2(C)C2CC[C@@]3(C)C(=CC(=O)O[C@H]3c3ccoc3)[C@@]21C (stereo not given in full) 13.2%
C[C@H](N)CO -0.518%
COC(=O)C(O)[C@H]1C(C)(C)[C@@H](OC(C)=O)[C@@H]2CC3=C4CC(=O)O[C@@H](c5ccoc5)[C@]4(C)CCC3[C@@]1(C)C2=O (stereo not given in full) 12.8%
COc1ccc2c(c1)OC/C(=C/c1ccc(O)c(O)c1)C2=O 2.37%
COc1ccc(-c2c(O)c3c(OC)c4c(cc3oc2=O)OC(C)(C)CC4)cc1 1.85%
NCCCC(N)CC(=O)NCC1NC(=O)C(CO)NC(=O)C(N)CNC(=O)C(C2CCNC(N)=N2)NC(=O)/C(=C/NC(N)=O)NC1=O (stereo not given) -0.986%
COC(=O)[C@H](O)[C@H]1C(C)(C)C(=O)[C@@H]2C[C@]3(O)[C@@H]4CC(=O)O[C@@H](c5ccoc5)[C@]4(C)CC[C@@H]3[C@@]1(C)C2=O 1.04%
CC(C)CCCCCOC(=O)COc1ccc(Cl)cc1Cl -8.81%
CCCc1occc(=O)c1/C=C/O -1.45%
C/C=C(\C)C(=O)O[C@@H]1[C@@H]2C=C3[C@@H]4CC(=O)O[C@@H](C5=CC(O)OC5=O)[C@]4(C)CC[C@@H]3[C@@](C)(C2=O)[C@@H]([C@@H](O)C(=O)OC)C1(C)C (stereo not given in full) 0.726%
CC(=O)OCC(=O)[C@@]1(O)CC[C@H]2[C@@H]3CC[C@@H]4C[C@H](OC(C)=O)CC[C@]4(C)[C@H]3C(=O)C[C@@]21C 4.42%
CC(=O)Oc1cc2c(c(C)c1OC(C)=O)CC1OC13[C@@]2(C)CC[C@@]1(C)C2C[C@](C)(C(=O)O)CC[C@]2(C)CC[C@]31C (stereo not given in full) 2.26%
N[C@@H](C=O)[C@@H](O)[C@H](O)[C@H](O)CO -0.658%
CC(C)CCC[C@@H](C)[C@H]1CC[C@H]2[C@@H]3CC[C@H]4CC(=O)CC[C@]4(C)[C@H]3CC[C@]12C -4.87% and 3.54%
C[C@H]1O[C@H]1P(=O)(O)O 6.14%
C=CCCCCCCCCCCC[C@@H](O)C[C@@H](O)CO -7.76%
CC(C)c1c(O)ccc2c1CCC1[C@@](C)(C(=O)O)CCC[C@]21C (stereo not given in full) 17.5%
CC(C)C[C@H](NC(=O)[C@H](C)N)C(=O)O (H-Ala-Leu-OH) -6.83%
Cc1cc(=O)c2c(O)c3c(cc2o1)OC(C)(C)CC3 3.81%
COc1c(Cl)c(C)c2c(c1Cl)OC(=O)c1c(C)c(Cl)c(OC)c(Cl)c1O2 -8.06%
CC(=O)NC(Cc1c[nH]c2ccccc12)C(N)=O (stereo not given) -11.6%
COC(=O)C[C@H]1C(C)(C)C2(Cl)O[C@@]34CC2C(=O)[C@]1(C)C3CC[C@]1(C)C4=CC(=O)O[C@H]1c1ccoc1 (stereo not given in full) 6.04%
C[C@]12CC[C@@H](O)C[C@H]1CC[C@@H]1[C@@H]2C(=O)C[C@@]2(C)[C@H]1CC[C@]2(O)C(=O)CO -17%
